Measurements from PubChem BioAssay AID1159580 (chemical genetic matrix, 2015).
“And” between values parts separate entries of the source, which are not always exact repeats. Identical values can stand only once. About 2,000 (36%) of roughly 5,500 compounds were called active. About 18% were inconclusive and are not listed. No stated cut-off is given here; in the data, active means normalized growth mostly below about 0.91 (no sharp cut-off); inconclusive means no clear call, values can overlap the other calls; inactive means mostly above about 0.92. Some of the results follow.

Test: chemical genetic growth profiling, strain panel (AID 1159580);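 further: tested at 20 µM; growth read once vehicle control cultures reached saturation at 30 °C; 1 = growth at the plate median or of vehicle wells; lower values mean less growth of the strain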
Conditions: growth OD

Measured: normalized growth

CC(C)NNC(=O)c1ccncc1
inactive: S. cerevisiae deletion strains, locus YJR043C, strain POL32, hits give low values 1.01 | S. cerevisiae deletion strains, locus YJR075W, strain HOC1, hits give low values 1 | S. cerevisiae deletion strains, locus YKL068W, hits give low values 1.02 | S. cerevisiae deletion strains, locus YKL085W, strain MDH1 (second series), hits give low values 1.03 | S. cerevisiae deletion strains, locus YKL085W, strain MDH1, hits give low values 1.03 | S. cerevisiae deletion strains, locus YKL160W, strain elf1, hits give low values 1.01 | S. cerevisiae deletion strains, locus YKL190W, strain CNB1, hits give low values 1 | S. cerevisiae deletion strains, locus YKR001C, strain vps1, hits give low values 1.02 | S. cerevisiae deletion strains, locus YKR026C, strain gcn3, hits give low values 0.997 | S. cerevisiae deletion strains, locus YKR091W, strain srl3, hits give low values 1.01 | S. cerevisiae deletion strains, locus YLL001W, strain dnm1, hits give low values 1 | S. cerevisiae deletion strains, locus YLL026W, hits give low values 1.01 | S. cerevisiae deletion strains, locus YLL041C, strain sdh2, hits give low values 1.01 | S. cerevisiae deletion strains, locus YLR027C, strain aat2, hits give low values 0.996 | S. cerevisiae deletion strains, locus YLR039C, strain RIC1, hits give low values 1.02 | S. cerevisiae deletion strains, locus YLR058C, strain SHM2, hits give low values 1.01 | S. cerevisiae deletion strains, locus YLR102C, strain apc9, hits give low values 1.01 | S. cerevisiae deletion strains, locus YLR221C, strain rsa3, hits give low values 1.02 | S. cerevisiae deletion strains, locus YLR258W, strain gsy2, hits give low values 1.02 | S. cerevisiae deletion strains, locus YLR262C, strain YPT6 (second series), hits give low values 1 | S. cerevisiae deletion strains, locus YLR262C, strain YPT6, hits give low values 1.02 | S. cerevisiae deletion strains, locus YLR268W, strain sec22, hits give low values 1.03 | S. cerevisiae deletion strains, locus YLR320W, strain mms22, hits give low values 1.01 | S. cerevisiae deletion strains, locus YLR330W, strain CHS5, hits give low values 1.01 | S. cerevisiae deletion strains, locus YLR342W, strain FKS1 (second series), hits give low values 1.01 | S. cerevisiae deletion strains, locus YLR342W, strain FKS1, hits give low values 0.986 | S. cerevisiae deletion strains, locus YLR357W, strain rsc2, hits give low values 1.01 | S. cerevisiae deletion strains, locus YLR370C, strain arc18, hits give low values 1.01 | S. cerevisiae deletion strains, locus YLR371W, strain rom2, hits give low values 1 | S. cerevisiae deletion strains, locus YLR384C, strain iki3, hits give low values 0.995 | S. cerevisiae deletion strains, locus YLR418C, strain cdc73, hits give low values 1.04 | S. cerevisiae deletion strains, locus YML016C, strain PPZ1, hits give low values 1 | S. cerevisiae deletion strains, locus YML032C, strain rad52, hits give low values 1.02 | S. cerevisiae deletion strains, locus YML120C, strain ndi1, hits give low values 0.999 | S. cerevisiae deletion strains, locus YML124C, strain tub3, hits give low values 1.01 | S. cerevisiae deletion strains, locus YMR058W, strain fet3, hits give low values 1.03 | S. cerevisiae deletion strains, locus YMR078C, strain ctf18, hits give low values 1.01 | S. cerevisiae deletion strains, locus YMR125W, strain sto1, hits give low values 1.02 | S. cerevisiae deletion strains, locus YMR129W, hits give low values 1.01 | S. cerevisiae deletion strains, locus YMR205C, strain PFK2, hits give low values 1 | S. cerevisiae deletion strains, locus YMR223W, strain ubp8, hits give low values 1.02 | S. cerevisiae deletion strains, locus YMR231W, strain pep5, hits give low values 1 | S. cerevisiae deletion strains, locus YMR263W, strain SAP30, hits give low values 1.01 | S. cerevisiae deletion strains, locus YMR307W, strain GAS1, hits give low values 1.05 and 1 | S. cerevisiae deletion strains, locus YNL067W, strain RPL9B, hits give low values 1.01 | S. cerevisiae deletion strains, locus YNL071W, strain lat1, hits give low values 1.03 | S. cerevisiae deletion strains, locus YNL128W, strain TEP1, hits give low values 1.01 | S. cerevisiae deletion strains, locus YNL153C, strain GIM3, hits give low values 1.01 | S. cerevisiae deletion strains, locus YNL175C, strain NOP13, hits give low values 0.994 | S. cerevisiae deletion strains, locus YNL197C, strain WHI3, hits give low values 0.989 | S. cerevisiae deletion strains, locus YNL209W, strain ssb2, hits give low values 1.03 | S. cerevisiae deletion strains, locus YNL224C, strain SQS1, hits give low values 1.02 | S. cerevisiae deletion strains, locus YNL233W, strain BNI4, hits give low values 1.01 | S. cerevisiae deletion strains, locus YNL248C, strain rpa49, hits give low values 1.01 | S. cerevisiae deletion strains, locus YNL250W, strain rad50, hits give low values 1.02 | S. cerevisiae deletion strains, locus YNL271C, strain bni1, hits give low values 1.02 | S. cerevisiae deletion strains, locus YNL298W, strain CLA4, hits give low values 1.01 | S. cerevisiae deletion strains, locus YNL307C, strain MCK1, hits give low values 1.02 | S. cerevisiae deletion strains, locus YNL322C, strain KRE1 (second series), hits give low values 1.01 | S. cerevisiae deletion strains, locus YNL322C, strain KRE1, hits give low values 1 and 0.981 | S. cerevisiae deletion strains, locus YNR049C, strain mso1, hits give low values 1.01 | S. cerevisiae deletion strains, locus YNR052C, strain pop2, hits give low values 1.02 | S. cerevisiae deletion strains, locus YOL006C, strain TOP1, hits give low values 1.04 | S. cerevisiae deletion strains, locus YOL012C, strain htz1 1.02 | S. cerevisiae deletion strains, locus YOL147C, strain pex11, hits give low values 1.01 | S. cerevisiae deletion strains, locus YOR001W, strain rrp6, hits give low values 0.998 | S. cerevisiae deletion strains, locus YOR061W, strain CKA2, hits give low values 1.01 | S. cerevisiae deletion strains, locus YOR069W, strain VPS5, hits give low values 1.01 | S. cerevisiae deletion strains, locus YOR070C, strain gyp1, hits give low values 1.01 | S. cerevisiae deletion strains, locus YOR080W, strain dia2, hits give low values 1.01 | S. cerevisiae deletion strains, locus YOR083W, strain WHI5 (second series), hits give low values 1.01 | S. cerevisiae deletion strains, locus YOR083W, strain WHI5, hits give low values 0.998 | S. cerevisiae deletion strains, locus YOR106W, strain vam3, hits give low values 1.02 | S. cerevisiae deletion strains, locus YOR136W, strain idh2, hits give low values 1.02 | S. cerevisiae deletion strains, locus YOR144C, strain elg1, hits give low values 1.01 | S. cerevisiae deletion strains, locus YOR184W, strain ser1, hits give low values 1.04 | S. cerevisiae deletion strains, locus YOR265W, strain rbl2, hits give low values 1.01 | S. cerevisiae deletion strains, locus YOR270C, strain vph1, hits give low values 1.06 | S. cerevisiae deletion strains, locus YOR290C, strain snf2, hits give low values 1.01 | S. cerevisiae deletion strains, locus YOR316C, strain cot1, hits give low values 1.02 | S. cerevisiae deletion strains, locus YPL051W, strain arl3, hits give low values 1.01 | S. cerevisiae deletion strains, locus YPL055C, strain LGE1, hits give low values 1.02 | S. cerevisiae deletion strains, locus YPL078C, strain atp4, hits give low values 1.01 | S. cerevisiae deletion strains, locus YPL106C, strain sse1, hits give low values 0.991 | S. cerevisiae deletion strains, locus YPL240C, strain hsp82, hits give low values 1.02 | S. cerevisiae deletion strains, locus YPL241C, strain CIN2, hits give low values 0.995 and 0.982 | S. cerevisiae deletion strains, locus YPR119W, strain clb2, hits give low values 1 | S. cerevisiae deletion strains, locus YPR141C, strain kar3, hits give low values 1.01 | S. cerevisiae deletion strains, locus YPR163C, strain tif3, hits give low values 1.02 | S. cerevisiae deletion strains, locus YPR167C, strain met16, hits give low values 1.02 | S. cerevisiae deletion strains, strain wtn01, hits give low values 1.02 | S. cerevisiae strains, strain wild type, hits give low values 1.01
